JMJD2A Tudor – blocks the human JMJD2A Tudor domain | 4.4% of 390,000 active | AlphaScreen JMJD2A-Tudor / H3K4me3 peptide binding | AID 504339 | Potency, µM (titrated, usually from 114 µM), for inactives: at the top dose activity change, negative = inhibition, most hits filed as inhibitors | O75164; also: % is scaled to controls: 0 for no effect and ±100 for the full control effect; nearly all actives have a fitted effect of over 50% in size
L3MBTL1 inh – blocks human L3MBTL1; AlphaScreen L3MBTL1–H3K9me1 peptide binding; Q9Y468; 0.66% of 230,000 active; AID 485360; Potency, µM (titrated, usually from 57.1 µM), inactives show at the highest dose activity, negative = inhibition, most hits filed as inhibitors; also: % is scaled to controls: 0 for no effect and ±100 for the full control effect; nearly all actives have a fitted effect of over 60% in size
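L3MBTL1 (50 nM) pre-complexed 30 min with biotinylated H3(1-15)K9me1 peptide (75 nM), then compounds added for 30 min at room temperature; AlphaScreen streptavidin donor/nickel chelate acceptor beads (10 ug/mL final) read after 30 min dark incubation.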
G9a block – inhibitors of human histone lysine methyltransferase G9a | Q96KQ7 | G9a H3K9 monomethylation, AlphaScreen, 2 h | Potency, µM (doses to about 102 µM), for inactives: at the highest dose activity, negative = inhibition, most hits filed as inhibitors | 8.8% of 350,000 active; also: % is scaled to controls: 0 for no effect and ±100 for the full control effect; nearly all actives have a fitted effect of over 75% in size
Target sequence (Q96KQ7 913-1193 limits assumed): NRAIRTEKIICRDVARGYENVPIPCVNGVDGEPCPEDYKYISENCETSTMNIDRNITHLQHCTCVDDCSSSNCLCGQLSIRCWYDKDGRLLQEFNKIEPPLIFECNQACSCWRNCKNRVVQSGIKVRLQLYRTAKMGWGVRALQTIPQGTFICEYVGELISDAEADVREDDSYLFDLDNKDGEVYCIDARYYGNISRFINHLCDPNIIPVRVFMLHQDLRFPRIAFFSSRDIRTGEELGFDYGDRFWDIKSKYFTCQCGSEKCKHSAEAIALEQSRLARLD
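G9a (20 nM) was preincubated 15 min with compound, then reacted 2 h at room temperature with 500 nM biotin-H3K9 peptide and 20 µM SAM. Monomethyl-H3K9 detected by AlphaScreen using anti-H3K9me1 antibody.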
BAZ2B inh – inhibitors of human BAZ2B bromodomain | Q9UIF8 | Potency, µM (top dose mostly 114 µM), inactives show at the top dose activity change, negative = inhibition, actives largely listed as inhibitors | AID 504333 | 4.4% of 360,000 active | AlphaScreen BAZ2B-H3K14Ac peptide displacement; also: % is scaled to controls: 0 for no effect and ±100 for the full control effect; nearly all actives have a fitted effect of over 60% in size
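Protein-peptide AlphaScreen: BAZ2B 50 nM, b-H3K14Ac 50 nM, 1x PBS pH 7.4 + 0.01% Tween-20. Preincubation 30 min RT; cpd 30 min RT (top 110 uM); beads 20 min RT, light-protected.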
HP1b binding inh – HP1-beta chromodomain-methylated histone interaction inhibition; 0.56% of 390,000 active; AlphaScreen HP1-beta / biotin-H3K9me3 peptide binding; Potency, µM (top dose mostly 114 µM), without a hit: at the top dose activity change, negative = inhibition, usual class: inhibitors; also: nearly all actives have a fitted effect of over 70% in size
Target sequence (P83916 whole entry, looked up): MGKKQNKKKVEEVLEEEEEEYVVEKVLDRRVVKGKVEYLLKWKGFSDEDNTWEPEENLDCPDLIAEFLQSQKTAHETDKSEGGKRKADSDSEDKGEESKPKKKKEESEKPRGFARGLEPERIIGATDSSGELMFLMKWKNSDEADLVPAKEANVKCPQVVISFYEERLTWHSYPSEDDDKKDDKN
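Compound inhibition of the preformed complex between 50 nM HP1-beta and 50 nM biotinylated H3K9me3 peptide was read by AlphaScreen. Buffer was PBS pH 7.4 with 0.01% Tween-20. Incubations ran 30 min at room temperature, with 10 ug/mL donor/acceptor beads.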
Sfp PPTase inh – inhibitors of Bacillus subtilis Sfp phosphopantetheinyl transferase. 3.5% of 310,000 active. Biochemical Sfp PPTase activity, qHTS. Potency, µM, for the others: largest response in the series, negative = inhibition, most hits filed as inhibitors;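 also: the enzyme is Sfp with the accession as filed and its product quenches rhodamine fluorescence; 0% = enzyme reaction without inhibitor and -100% = no enzyme wells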
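Sfp 15 nM + cpd, 15 min RT; start w/ rhodamine-CoA 5 uM, BHQ-2-YbbR 12.5 uM (final); 50 mM Hepes pH 7.6, 10 mM MgCl2, 0.01% NP-40, 0.01% BSA; read 525/598 nm at 0 and 30 min.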
Numbers without * were called inactive; u = inconclusive; x = no result given; [ ] = another dose, or the depositor's remark. The list is not random: actives were taken first. Their share in the collection is about 12%. Calls follow the shape of the dose curve; as a rule, active = well fitted curve in the direction sought with a large enough effect; inconclusive = small, poorly fitted or top-dose-only effect, or another doubt; inactive = no such curve, though single readings can be large; an effect the other way counts as inactive or inconclusive. Potency is read from the fitted curve at half-maximal effect.

SMILES	JMJD2A Tudor	L3MBTL1 inh	G9a block	BAZ2B inh	HP1b binding inh	Sfp PPTase inh
COCc1nnc(NC(=O)c2ccc(S(=O)(=O)N(C)Cc3ccccc3)cc2)o1	-15%	x	16%[59 µM]	u	13%	16%
O=C(N/N=C/C(Br)=C/c1ccccc1)C(O)c1ccccc1 (configuration not stated)	-13%	-4%	4%	-22%	18%	-5%
CCC(C)n1c(=O)c2sccc2n2c(CCCC(=O)Nc3ccc(F)cc3)nnc12 (configuration not stated)	-11%	x	-5%[59 µM]	-15%	18%	x
CC(=O)N1CCCc2cc(S(=O)(=O)N3CCC(C(=O)NCc4ccccc4Cl)CC3)ccc21	-9%	x	11%[59 µM]	1%	34%[57 µM]	x
O=C(Nc1cccc(NC(=O)c2cc([N+](=O)[O-])ccc2Cl)n1)c1cc([N+](=O)[O-])ccc1Cl	u	x	x	x	12%	x
COc1ccc(/C=N/Nc2nnc(-c3ccccc3)c(=O)[nH]2)cc1	u	7%	u	u	13%	11%
Cc1cc(C)cc(NC(=O)C(C)N2Cc3ccccc3C2=O)c1 (configuration not stated)	10%	x	-3%[59 µM]	2%	24%	x
O=C(O)c1ccc(CNc2ncnc3nc[nH]c23)cc1	-8%	x	x	x	32%	x
COc1ccc(OCC(=O)Nc2ccccc2Cl)cc1	-9%	-10%	7%	50µM*	19%	19%
CNS(=O)(=O)c1cn(CC(=O)N2CCN(c3ccc(Cl)cc3)CC2)cc1S(=O)(=O)NC	-10%	x	12%[59 µM]	12%	48%	x
O=C(O)/C=C/C(=O)Nc1cccc(C(F)(F)F)c1	-21%	0%	u	-7%	34%	5%
CC(=O)c1c(C)[nH]c(C(=O)CSc2nnc(-c3ccco3)n2Cc2ccccc2)c1C	-14%[57.1 µM]	-9%	40µM*	50µM*	9%	-21%
O=C(NC(NC(=S)Nc1ccccc1Cl)C(Cl)(Cl)Cl)c1cccc(Cl)c1 (configuration not stated)	-26%	-3%	-22%	-29%	-24%	10%
Cc1ccc(O)c2ncccc12	x	x	30%[12.7 µM]	x	x	19%
CCOc1ccccc1NC(=O)N1CCc2c(sc(C)c2CC)C1c1ccccc1 (configuration not stated)	-22%	x	-1%[59 µM]	-11%	30%	x
NNC(=O)c1sc2cc(C(F)(F)F)cnc2c1-c1ccccn1	-9%[11.4 µM]	-16%	5.6µM*	u	32%	-14%
CCOCCCn1c(=S)[nH]c2cc(C(=O)NCCCN(CC)CC)ccc2c1=O	-18%	x	8.9µM*	-14%	27%	2%
CCCOC(=O)c1c(N)sc(C(=O)OCC)c1C	-8%	6%	3%[59 µM]	10%	9%	-10%
Cc1cc(C)c(NC(=O)CCn2c(=O)c3cccn3c3cccnc32)c(C)c1	6%	x	2%[59 µM]	-1%	56%	x
CCc1ccc(Oc2c(C(F)(F)F)oc3c(CN4CCCC(C)C4)c(O)ccc3c2=O)cc1 (configuration not stated)	0%	x	1%[59 µM]	0%	37%	x
O=C(C1CCCN(S(=O)(=O)c2cccc3nsnc23)C1)N1CCN(c2ccccc2)CC1 (configuration not stated)	-34%	x	-39%[59 µM]	x	-8%	x
COc1ccc(CN=Cc2c(C(F)(F)F)[nH][nH]c2=O)cc1	79µM*	x	-11%[59 µM]	10%	-1%	14%
Cc1cccc(CC2C(=O)Nc3ccccc32)c1 (configuration not stated)	-14%	x	-31%[59 µM]	u	19%	x
COc1cccc2cc(C(=O)C3=C(O)C(=O)N(CCN4CCOCC4)C3c3cccs3)oc12 (configuration not stated)	79µM*	-1%	17%[59 µM]	-8%	7%	-24%
CCC(=O)Nc1nc2ccc(NC(=O)COc3ccccc3)cc2s1	-1%	x	79µM*	-17%	36%	1%
SMILES	JMJD2A Tudor	L3MBTL1 inh	G9a block	BAZ2B inh	HP1b binding inh	Sfp PPTase inh
O=[N+]([O-])c1ccc(C2CN=C(Nc3ccccc3)S2)cc1 (configuration not stated)	-30%	x	45µM*	u	0%	-3%
O=C(COC(=O)CNC(=O)c1ccc(Br)cc1)Nc1nnc(-c2ccccc2)o1	-12%	-1%	u	-3%	42%	x
CCOC(=O)NNC1CC(=O)N(c2ccccc2)C1=O (configuration not stated)	-12%	2%	u	0%	14%	-8%
COCCN=c1scc(-c2ccco2)n1/N=C/c1ccc(O)c(O)c1O	32µM*	1.4µM*	10µM*	7.9µM*	7.9µM*	-93%
NS(=O)(=O)c1ccc(CCNC(=O)CNCCc2ccc(C(F)(F)F)cc2)cc1	18µM*	x	-1%	50µM*	-7%	-5%
COc1ccc(-c2csc(NC(=O)CSc3nnc(Nc4ccccc4C)s3)n2)cc1	-14%	5%	11µM*	-15%	19%	16%
O=[N+]([O-])c1cc(S(=O)(=O)NC2=NCCCCC2)ccc1NCC1CCCCC1	45µM*	x	45µM*	x	-14%	-3%
CCOc1ccccc1NC(=O)c1cccc2ccccc12	75%	5%	67%	12%	96%	-4%
CCOc1cc2[nH]c(=O)n(CCCCC(=O)N3CCN(c4ccc(OC)cc4)CC3)c(=O)c2cc1OCC	-6%	x	-9%[59 µM]	1%	22%	x
CC(=C/c1ccco1)/C=N/NC(=O)Cc1cccn1C	-15%[57.1 µM]	-18%	u	45µM*	-4%	-29%
CCOC(=O)C(C)Sc1ccc2nnc(-c3ccc(OCC)cc3)n2n1 (configuration not stated)	0%[57.1 µM]	x	x	x	17%[57 µM]	x
CCCS(=O)(=O)N1CCN(Cc2ccccc2C(F)(F)F)CC1	20µM*	0%	10µM*	-111%	u	50µM*
C=C(C)C(O)/C=C/c1ccc(C)cc1 (configuration not stated)	x	x	x	x	x	8%
CC(C)CCN1CCC(CN2CCNC(=O)C2=O)CC1	89µM*	x	x	x	28%	x
CCc1nn2c(=O)cc(NC3CNC3)nc2s1	-16%	x	x	x	x	x
CN(C)c1ccc(C(CNC(=O)c2ccc(C(C)(C)C)cc2)N2CCOCC2)cc1 (configuration not stated)	u	x	11µM*	35µM*	-10%	x
Cc1cccc(-n2c(O)c(C=Nc3ccccc3)c3ccccc3c2=O)n1	11µM*	-16%	u	-30%	u	0%
CCN1C(=O)/C(=C2/C(=O)N3c4c(cc(OC(C)=O)cc42)C(C)=CC3(C)C)SC1=S	u	-22%	2.8µM*	2µM*	u	7%
O=c1cc(-c2ccc(O)c(O)c2)oc2cc(O[C@@H]3O[C@H](CO)[C@@H](O)[C@H](O)[C@H]3O)cc(O)c12	13µM*	4µM*	x	x	5%	-8%
CCOc1ccc(C2C(C(=O)c3ccco3)=C(O)C(=O)N2CCCn2ccnc2)cc1OC (configuration not stated)	-26%	x	x	50µM*	19%	-6%
Cc1noc(Cn2c(=O)c3ccccc3n(CC(=O)Nc3ccc(F)cc3F)c2=O)n1	2%	x	-8%[59 µM]	-12%	35%	x

Screening data: PubChem, National Center for Advancing Translational Sciences (NCATS)
